FEN1 inh: human FEN1 inhibition | Recombinant FEN1 flap cleavage, fluorescence, 15 min | 390,000 tested, 0.35% active | AID 588795 | Potency, µM (series often up to 114 µM), actives largely listed as inhibitors; note: nearly all actives have a fitted effect of over 65% in size
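Recombinant FEN1 (10 nM) was preincubated with pin-transferred compounds for 15 min at room temperature, then flap DNA substrate (50 nM final) was added. Plates were read at 0 and 15 min, and normalized concentration–response data were fitted to a four-parameter Hill equation.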
Pol eta inh: blocks human DNA polymerase eta activity. Q9Y253. Potency, µM (doses to about 114 µM), hits mostly inhibitors. 390,000 tested, 1.2% active. recombinant Pol eta, fluorescent DNA replication assay
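Pol eta at 10 nM preincubated with compounds 15 min at room temperature; reaction started with fluorescent substrate (50 nM final) and read kinetically at 0 and 10 min.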
WRN helicase inh: blocks human WRN helicase | 360,000 tested, 0.46% active | WRN helicase unwinding, fluorescent forked duplex, kinetic | Potency, µM (top dose mostly 114 µM), hits mostly inhibitors | Q14191; note: nearly all actives have a fitted effect of over 55% in size
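Fluorescence dequenching readout, ex 525 nm/em 598 nm, kinetic mode: forked duplex DNA (100 nM final) with adjacent fluorophore and quencher unwound by WRN (20 nM final) with 2 mM ATP. Compound preincubation 15 min, room temperature.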
Pol beta inh: blocks human DNA polymerase beta activity; P06746; Pol beta primer extension/strand displacement, fluorescence kinetic; Potency, µM (top dose mostly 114 µM), most hits filed as inhibitors; 340,000 tested, 1.3% active
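Values derive from four-parameter Hill fits of normalized kinetic data: reads at 0 and 10 min following addition of 50 nM substrate to 10 nM Pol beta preincubated 15 min with compound.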
POLK inh: DNA polymerase kappa (human) inhibition; Q9UBT6; Potency, µM (series often up to 107 µM), actives largely listed as inhibitors; 400,000 tested, 0.53% active; purified Pol kappa, fluorescent DNA synthesis assay, 10 min
Target sequence (Q9UBT6 whole entry, looked up): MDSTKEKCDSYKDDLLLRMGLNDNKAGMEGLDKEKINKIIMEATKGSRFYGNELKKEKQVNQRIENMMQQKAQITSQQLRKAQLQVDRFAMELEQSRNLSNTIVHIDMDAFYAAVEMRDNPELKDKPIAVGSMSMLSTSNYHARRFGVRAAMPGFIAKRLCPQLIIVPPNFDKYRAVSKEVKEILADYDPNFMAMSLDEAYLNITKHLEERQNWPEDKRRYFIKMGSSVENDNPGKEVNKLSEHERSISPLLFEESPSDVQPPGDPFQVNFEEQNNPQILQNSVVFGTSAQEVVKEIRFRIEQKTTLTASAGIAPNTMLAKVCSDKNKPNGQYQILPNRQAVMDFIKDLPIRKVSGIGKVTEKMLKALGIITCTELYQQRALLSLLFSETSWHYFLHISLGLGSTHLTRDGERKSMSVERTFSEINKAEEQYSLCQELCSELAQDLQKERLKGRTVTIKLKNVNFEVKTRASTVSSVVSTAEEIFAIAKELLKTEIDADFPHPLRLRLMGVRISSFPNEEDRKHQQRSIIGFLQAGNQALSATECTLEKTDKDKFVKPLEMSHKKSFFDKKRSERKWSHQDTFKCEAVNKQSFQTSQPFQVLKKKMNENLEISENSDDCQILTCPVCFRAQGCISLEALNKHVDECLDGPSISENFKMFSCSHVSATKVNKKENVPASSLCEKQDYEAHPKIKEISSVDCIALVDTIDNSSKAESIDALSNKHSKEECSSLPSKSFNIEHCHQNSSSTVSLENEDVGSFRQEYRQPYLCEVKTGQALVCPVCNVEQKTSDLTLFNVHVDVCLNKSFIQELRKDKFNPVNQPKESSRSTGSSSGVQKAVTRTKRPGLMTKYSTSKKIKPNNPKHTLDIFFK
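Pol kappa 10 nM + cpd, 15 min RT; start w/ substrate 50 nM final; fluorescence kinetic read, 0 and 10 min. Neg ctrl: buffer, no enzyme.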
Pol iota inh: inhibitors of human DNA polymerase iota. Q9UNA4. Pol iota fluorescent replication assay, 10 min. Potency, µM (highest dose often 115 µM), hits mostly inhibitors. 390,000 tested, 1% active
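Fluorescent replication assay read twice, at 0 min and 10 min after adding 50 nM (final) substrate. Enzyme (10 nM) and compounds were first incubated 15 min at room temperature; enzyme-free buffer wells were negative controls.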
Large screens that a line does not name were inactive. Sampled rows, rich in hits. Any-hit rate of the full collection: about 2.4%. Calls come from the whole dose curve; as a rule, active = well fitted curve in the direction sought with a large enough effect; inconclusive = small, poorly fitted or top-dose-only effect, or another doubt; inactive = no such curve, though single readings can be large; an effect the other way counts as inactive or inconclusive.

COC1=CC(=O)C=C(OC)C1=O	FEN1 inh inconclusive, WRN helicase inh 45µM, Pol iota inh inconclusive (no result: Pol beta inh)
CN1CCN(c2ncc3nc(-c4ccc(F)cc4)c(=O)n(Cc4cccs4)c3n2)CC1	none (no result: FEN1 inh, Pol eta inh, WRN helicase inh, Pol beta inh, Pol iota inh)
CCN(c1ccc(C)c(C)c1)S(=O)(=O)c1ccc2c(c1)CCN2C(=O)CCC(=O)O	Pol beta inh 89µM
O=C(CBr)c1ccc(Oc2ccc(C(=O)C[n+]3cccc(Br)c3)cc2)cc1	Pol iota inh 79µM (no result: Pol eta inh, WRN helicase inh, Pol beta inh)
O=C(c1cccc(F)c1)N1CCC2(CC1)CCN(C(c1ccccc1)c1ccccc1)CC2	none (no result: FEN1 inh, Pol eta inh, WRN helicase inh, Pol beta inh, Pol iota inh)
CC(C)CN(C)c1ccc(/C=C2\C=Cc3ccccc32)cc1	none (no result: Pol eta inh, WRN helicase inh, Pol beta inh)
Cc1cc(C)cc(NS(=O)(=O)c2ccc3[nH]cc(C(=O)N4CCCCCC4)c(=O)c3c2)c1	none (no result: WRN helicase inh)
COc1ccc(-c2ccc3c(c2)S(=O)(=O)c2cccc(C(=O)NC[C@@H]4CCCO4)c2C3=O)cc1OC	Pol eta inh 28.2µM, Pol iota inh inconclusive (no result: Pol beta inh)
CCc1ccc(S(=O)(=O)/N=C2\C=C(Nc3ccc(O)cc3)C(=O)c3ccccc32)cc1	Pol eta inh inconclusive, Pol beta inh inconclusive, Pol iota inh 13µM
CCCCC1=CC2=C(c3ccco3)C(=O)C(C)(OC(=O)c3ccc(OC)cc3)C(=O)C2=CN1CCCCO (stereo not drawn)	Pol iota inh inconclusive
COc1ccc(-c2nc(SCC(=O)NC(C)CCc3ccccc3)n[nH]2)cc1 (stereo not drawn)	none (no result: WRN helicase inh)
COc1ccc(-c2ccc(/C=C3/C(=N)N4C(C)=CSC4=NC3=O)o2)c([N+](=O)[O-])c1	FEN1 inh inconclusive, Pol eta inh inconclusive, WRN helicase inh inconclusive, Pol beta inh inconclusive, POLK inh inconclusive, Pol iota inh 18µM
CCCN1C(=O)/C(=C/c2c(NCCCOC(C)C)nc3c(C)cccn3c2=O)SC1=S	WRN helicase inh inconclusive
Cc1ccc(C)c(Nc2nn3c(=O)c4ccc(C(=O)NCCc5ccccc5)cc4nc3s2)c1	none (no result: WRN helicase inh)
CCCSc1nc2sc3c(c2c(=O)n1-c1ccc(C)c(Cl)c1)CCN(C(C)=O)C3	Pol eta inh 79.4µM, Pol beta inh inconclusive, Pol iota inh inconclusive (no result: WRN helicase inh)
Cc1ccc(Cl)cc1NC(=O)CN1C(=O)CCc2ccccc21	none (no result: WRN helicase inh)
CCOc1cccc(NC(=O)CSc2sc3c(O)cc(=O)[nH]c3c2C#N)c1	none
COc1cc2c(NC3CCN(C)CC3)nc(N3CCCN(C)CC3)nc2cc1OCCCCCN	FEN1 inh 8.91µM, POLK inh inconclusive, Pol iota inh inconclusive (no result: Pol eta inh, WRN helicase inh, Pol beta inh)
CN1CCC(N2CCN(c3cccc(C(F)(F)F)c3)CC2)CC1	Pol iota inh 35µM
CN(C)c1ccc(CCc2ccnc3ccccc23)cc1	none (no result: Pol eta inh, WRN helicase inh, Pol beta inh)
CN(C(=O)C1=CC(c2ccc3c(c2)OCO3)=NS(=O)(=O)N1C)c1ccccc1	none (no result: WRN helicase inh)
Cc1cc(C)cc(NC(=O)CSCn2nnc3c(=O)[nH]c(Cc4ccc(F)cc4)nc32)c1	FEN1 inh inconclusive, Pol eta inh inconclusive, Pol beta inh 39.8µM, POLK inh 79.4µM, Pol iota inh 79.4µM (no result: WRN helicase inh)
Nc1ccc2cccnc2c1	none (no result: Pol eta inh, WRN helicase inh, Pol beta inh)
COc1cccc(N2CC(C(=O)Nc3nnc(SCc4cccnc4)s3)CC2=O)c1 (stereo not drawn)	Pol eta inh inconclusive, Pol beta inh 25µM, Pol iota inh inconclusive
Fc1ccccc1N1CCN(C(c2ccncc2)c2nnnn2C2CCCC2)CC1 (stereo not drawn)	Pol iota inh 79µM
CC(C(=O)NC1C(=O)N2C(C(=O)O)=C(CSc3nnnn3C)CSC12)n1cc(Cl)cn1 (stereo not drawn)	Pol eta inh 35µM, Pol beta inh inconclusive, Pol iota inh inconclusive
O=C(NCCc1ccccc1)c1cc2ncc(Br)cn2n1	Pol eta inh inconclusive, Pol beta inh 40µM, Pol iota inh inconclusive
CC[C@H](C)[C@H](N)C(=O)N[C@@H](CC(N)=O)C(=O)N1CCC[C@H]1C(=O)N[C@H](C(=O)N[C@@H](Cc1ccc(O)cc1)C(=O)N[C@@H](CCCN=C(N)N)C(=O)N[C@@H](CC(C)C)C(=O)N[C@@H](CCCN=C(N)N)C(=O)N[C@@H](Cc1ccc(O)cc1)C(N)=O)[C@@H](C)CC	none (no result: FEN1 inh, Pol eta inh, WRN helicase inh, Pol beta inh, Pol iota inh)
O=C(Nc1nnc(S(=O)(=O)N2CCCCC2)s1)c1cccc(Br)c1	Pol eta inh 45µM, Pol iota inh inconclusive
Cc1cccn2c(=O)c3cc(C(=O)NCc4ccco4)c(=N)n(CCc4ccccc4)c3nc12	Pol eta inh inconclusive, Pol beta inh inconclusive, Pol iota inh inconclusive
CCCCNC(=O)c1sc(=S)n2c1[nH]c(=O)c1ccc(C(=O)NCCc3ccc(OC)c(OC)c3)cc12	Pol eta inh 17.8µM, Pol beta inh inconclusive, POLK inh inconclusive, Pol iota inh 14.1µM
COc1cc(/C=N/Nc2nn3cnnc3c3ccccc23)ccc1O	FEN1 inh inconclusive, Pol eta inh inconclusive, WRN helicase inh inconclusive, Pol beta inh 50µM, Pol iota inh inconclusive
O=C1C(Nc2ccc(O)cc2)=C/C(=N/S(=O)(=O)c2cccs2)c2ccccc21	FEN1 inh inconclusive, Pol eta inh inconclusive, Pol iota inh 6.3µM
O=C(COc1ccccc1C(=O)Nc1ccccc1)Nc1ccccc1Cl	none (no result: Pol eta inh, WRN helicase inh, Pol beta inh)
CCN(CC)CCOC(=O)c1cccnc1	none (no result: FEN1 inh, Pol eta inh, WRN helicase inh, Pol beta inh, Pol iota inh)
C[C@@H](O)C(N)C(=O)O (stereo partly drawn)	none (no result: FEN1 inh, Pol eta inh, WRN helicase inh, Pol beta inh, Pol iota inh)
O=C1NN(c2ccc(F)c(Cl)c2)C(=O)/C1=C\c1cccc(OC(=O)c2cccs2)c1	Pol eta inh 20µM, WRN helicase inh 50µM, Pol beta inh inconclusive, POLK inh inconclusive, Pol iota inh inconclusive
CCC12CN3CC(C)(CN(C1)C3c1ccc(O)cc1O)C2=O (stereo not drawn)	none (no result: WRN helicase inh)
